Measurements as given in PubChem BioAssay AID1745847 (National Center for Advancing Translational Sciences (NCATS), 2022).
About 670 (32%) of roughly 2,100 compounds were called active. Another 50% or so got no clear call; they are omitted. Some of the results follow. Unmarked numbers belong to inactive results. Calls follow the shape of the dose curve; as a rule, active = well fitted inhibition curve with a large enough effect; inconclusive = small, poorly fitted or top-dose-only effect; inactive = no such curve, though single readings can be large or run the other way.
% is scaled to controls: 0 for no effect and ±100 for the full control effect; potency is read from the fitted curve at half-maximal effect.

Experiment: CMV-Luciferase Counterscreen for Inhibitors of ATXN expression; also: nearly all actives have a fitted effect of over 55% in size
Conditions: HEK-293 CMV-luciferase reporter, luminescence, 24 h; series mostly up to 57.5 µM; activity change, negative = inhibition: at the top concentration
Source text: PI: Daniel Scoles Ph.D. University of Utah School of Medicine, Salt Lake City, Utah MLPCN Grant: NS073009 Spinocerebellar ataxia type 2 (SCA2) is a multisystem neurodegenerative disease caused by a dominantly acting mutation leading to expansion of a polyQ domain in the ataxin-2 protein (ATXN2). SCA2 patients develop progressive ataxia and later lose function in other neuronal systems. Prominent parkinsonian signs develop in some patients. Like many neurodegenerative disorders, no symptomatic or disease-modifying treatments are known. The primary objective of the proposed research is to identify compounds inhibiting ATXN2 expression and to test them for efficacy in SCA2 mouse models. We have developed a cell-based assay paired with an in vivo mouse model using identical luciferase expression constructs. This approach takes advantage of an ATXN2-luciferase transgene, with the luciferase gene flanked by the upstream and downstream portions of the ATXN2 gene. Here we describe a 5-7 dose quantitative high thoroughput screen (qHTS) for compounds lowering ATXN2 expression. We screened the NIH Molecular Libraries Small Molecule Repository (MLSMR) and NCGC's mechanistically annotated (MIPE) and drug repurposing (NPC) collections of compounds for lowering expression of an ATXN2-luciferase reporter in HEK-293 cells. The assay is a multiplexed cell viability assay to ensure target reduction in the absence of cytotoxicity. Secondary qHTS assays included a CMV-luciferase reporter expressed in HEK-293 cells as well as a biochemical assay using recombinant luciferase to detect inhibitors of the reporter enzyme. Compounds that inhibit ATXN2 expression but is not cytotoxic were selected for confirmatory and secondary screens.
PROTOCOL TABLE (as described by Inglese J, Shamu CE and Guy RK. 2007) SEQUENCE No. (e.g., 1, 2, 3, etc.); PARAMETER (e.g., Cells, Incubation, Reagent, etc.); VALUE; DESCRIPTION. 1; Cells; 4 uL; white, solid bottom, 1536-well Greiner assay plate. 2; Incubation; 2 hr; 37 degree C in 5% humidified CO2. 3; Compounds; 23 nL; Kalypsis pintool (Wako USA) equipped with a 1536-well pin head. 4; Incubation; 24 hr; 37 degree C in 5% humidfified CO2. 5; Reagent; 1 uL; Gly-Phe-7-Amino-4-trifluoromethylcoumarin. 6; Incubation; 30 min; 37 degree C in 5% humidfified CO2. 7; Detection; Fluorescence; Viewlux plate reader (PerkinElmer). 8; Reagent; 3 uL; SteadyGlo luciferase solution (Promega). 9; Incubation; 5 min; room temperature. 10; Detection; Luminescence; ViewLux plate reader (PerkinElmer). NOTES (numbers refer to Sequence numbers above) 1. HEK-293 cells expressing CMV-luciferase reporter (designated as SC cells) were suspended in phenol-red free DMEM and dispensed in assay plates using a Multidrop Combi dispenser (Thermo Fisher Scientific). 2. Assay plates were incubated. Evaporation was prevented by covering assay plates with metal lids containing holes to allow gas diffusion. 3. Compounds were added in a dose response manner with the final concentrations of 57, 11.4, 2.28, 0.46, 0.091, 0.018, 0.0037 uM. Vehicle-only plates, with DMSO being pin-transferred to columns 5-48, were inserted uniformly at the beginning and the end of each library to monitor and record any shifts in assay performance. 5. 125 uM Gly-Phe-7-Amino-4-trifluoromethylcoumarin (MP Biomedicals) working concentration was used at a final concentration of 25 uM. 7. To assess cell viability; the assay plates were read using the ViewLux high-throughput CCD imager (PerkinElmer), wherein single end-point fluorescence measurement was acquired (excitation 405/10; emission 540/25 nm). 8. Detection reagent SteadyGlo Luciferase (Promega) was added to the assay plate. 10. Luminescence is then measured on the ViewLux imager equipped with a clear emission filter using a 2 sec exposure. […]
For `CCn1cc(C(=O)NCc2ccccc2)c(=O)c2cc(F)c(N3CCN(C(=O)c4ccco4)CC3)cc21`, the Potency was 25.1 µM (active).
In the case of `Cc1ccc(-c2cc(C(=O)N/N=C/c3ccccc3O)n[nH]2)o1`, the Potency was 15.8 µM (active).
In the case of `NC(Cc1ccccc1)c1csc(Nc2nccc(C(F)(F)F)n2)n1` (stereo unspecified), the “activity change, negative = inhibition” value was 5.13% (inactive).
In the case of `O=S(=O)(c1ccc2c(c1)OCCO2)N1CCC(c2nc3ccc(Cl)cc3[nH]2)CC1`, the Potency was 3.98 µM (active).
For `O=C(CN(c1cccc(Br)c1)S(=O)(=O)c1ccccc1)N/N=C/c1cc([N+](=O)[O-])ccc1O`, the Potency was 10 µM (active).
For `COc1ccc(NC(=O)N2CCN(c3nc(-c4cccc(OC)c4)cs3)CC2)cc1`, the Potency was 3.55 µM (active).
`COc1cc(C(=O)O/N=C(\N)Cc2ccc([N+](=O)[O-])cc2)cc(OC)c1OC` gave an activity change, negative = inhibition of -6.35% [at 11.4 µM].
`Cc1ccc(-c2nc3ccc(Cl)cn3c2CC(C)(C)C)cc1` gave an activity change, negative = inhibition of -2.84% [at 11.4 µM].
With `O=C(Nc1cccc2c1CCCC2)c1cc([N+](=O)[O-])ccc1Cl` the Potency was 6.31 µM (active).
In the case of `COC(=O)c1cc(NC(=O)c2cc(-c3ccc(C(F)(F)F)cc3)oc2C(F)(F)F)ccc1N1CCOCC1`, the Potency was 22.4 µM (active).
With `Cc1ccccc1C(=O)N1CCN(c2ccc(NC(=O)c3ccc4c(c3)OCCO4)cc2)CC1` the Potency was 2.24 µM (active).
For `CC(C)(CO)NCc1c(OCc2ccc(Cl)cc2)ccc2ccccc12`, the “activity change, negative = inhibition” value was -25.8% (inactive).
In the case of `COc1ccc(CNc2ncnc3c2[nH]c2ccccc23)cc1`, the Potency was 2.82 µM (active).
In the case of `OC[C@@H]1CN(Cc2ccc(-c3ccccc3)cc2)C[C@H](n2cnc3c(NC4CCC4)ncnc32)O1`, the Potency was 10 µM (active).
For `CCN1CC2=C(OC(N)=C(C#N)C2c2cccs2)/C(=C\c2cccs2)C1` (stereo unspecified), the activity change, negative = inhibition was -3.4% [at 11.4 µM].
For `CC(C)(C)S(=O)(=O)/C(C#N)=N/Nc1ccc(Cl)cc1`, the Potency was 7.94 µM (active).
With `OC[C@@H]1CN(Cc2ccc(-c3ccccc3)cc2)C[C@H](n2cnc3c(Nc4ccccc4)ncnc32)O1` the Potency was 12.6 µM (active).
With `O=C(N/N=C(\c1ccccc1)c1ccccn1)c1ccccc1Cl` the Potency was 3.98 µM (active).
With `CCn1c2ccccc2c2cc(/C=N/NC(=O)c3ccc(O)cc3)ccc21` the “activity change, negative = inhibition” value was -11.8% (inactive).
In the case of `CCOC(=O)C1CCN(C(=O)c2c(C)oc3c2C(=O)c2ccccc2C3=O)CC1`, the Potency was 12.6 µM (active).
In the case of `COc1cc2nc(CN(C)Cc3ccc(SC)cc3)[nH]c(=O)c2cc1OC`, the “activity change, negative = inhibition” value was 4.26% (inactive).
In the case of `O=C(Nc1nc(-c2ccccn2)cs1)c1ccc(F)c(S(=O)(=O)N2CCOCC2)c1`, the Potency was 1.78 µM (active).
In the case of `C=C(C)Cn1c(SCC(=O)N/N=C/c2c(O)ccc3ccccc23)nc2ccccc2c1=O`, the Potency was 22.4 µM (active).
In the case of `COc1ccc(N2CCN(c3ccnc4cc(Cl)ccc34)CC2)cc1`, the Potency was 3.98 µM (active).
For `O=C(Nc1cccc(S(=O)(=O)C(F)F)c1)c1ccc(Cl)c(S(=O)(=O)N2CCOCC2)c1`, the Potency was 15.8 µM (active).
In the case of `O=C(O)CSc1cc(NS(=O)(=O)c2cccc([N+](=O)[O-])c2)c2ccccc2c1O`, the Potency was 3.55 µM (active).
In the case of `COc1ccc(Cc2[nH]n3c(=O)cc(C(C)C)nc3c2-c2ccccc2)cc1`, the Potency was 8.91 µM (active).
With `COc1cc(C=CC(=O)c2ccccc2)cc(OC)c1OC` the “activity change, negative = inhibition” value was -4.63% (inactive).
In the case of `N#Cc1nc(COc2ccc(-c3ccccc3)cc2)oc1NCc1cccnc1`, the Potency was 3.55 µM (active).
Molecule `COc1cccc(NC(=O)CSc2nc3ncc(Br)cc3[nH]2)c1` has an activity change, negative = inhibition of 193% [at 11.4 µM].
With `CCCCC(=O)OCC(=O)C1(O)Cc2c(O)c3c(c(O)c2C(OC2CC(NC(=O)C(F)(F)F)C(O)C(C)O2)C1)C(=O)c1c(OC)cccc1C3=O` (stereo unspecified) the Potency was 3.16 µM (active).
For `CCN(CC)CCn1c2ccccc2c2cnc(N)c(C#N)c21`, the activity change, negative = inhibition was -22.5% [at 11.4 µM].
With `COc1cccc(/C=C2/SC(=S)N(CCCC(=O)Nc3ccc(O)cc3)C2=O)c1` the Potency was 3.16 µM (active).
For `CCCCn1c(SCC(=O)Nc2cc(NC(=O)c3ccco3)ccc2C)nc2ccccc2c1=O`, the “activity change, negative = inhibition” value was -9.45% (inactive).
With `Cc1noc(C)c1CSCC(=O)Nc1nc(-c2ccc(F)c(F)c2)cs1` the Potency was 25.1 µM (active).
In the case of `COc1ccc(-c2cnc3c(NC=O)cc(-c4ccccc4OC)cn23)cc1OC`, the “activity change, negative = inhibition” value was 153% (inactive).
With `Cc1cc(C)cc(NS(=O)(=O)c2ccc3c(c2)c(=O)n(C)c(=O)n3C)c1` the Potency was 11.2 µM (active).
In the case of `CC(C(=O)c1ccc(-c2ccccc2)cc1)[n+]1cccc(NC(=O)c2ccccc2)c1` (stereo unspecified), the activity change, negative = inhibition was -21.8% [at 11.4 µM].
In the case of `O=C(NC1CCN(Cc2ccccc2)CC1)c1cccc(S(=O)(=O)Nc2ccc(SC(F)F)cc2)c1`, the Potency was 14.1 µM (active).
In the case of `Cc1ccc(/C=C2/SC(=S)N(CCCC(=O)Nc3cc([N+](=O)[O-])ccc3O)C2=O)cc1`, the Potency was 28.2 µM (active).
For `COc1ccccc1N1CCN(Cc2ccc(O)c3ncccc23)CC1`, the Potency was 0.891 µM (active).
In the case of `CCCC/C(C)=N/NC(=O)c1cn(-c2ccccc2)nc1-c1ccccc1`, the activity change, negative = inhibition was -28.6% [at 11.4 µM].
For `COc1cc2c3nnc(-c4ccc(F)cc4)c-3cn(Cc3ccccc3F)c2cc1OC`, the activity change, negative = inhibition was 65% [at 11.4 µM].
In the case of `C=CCNc1oc(-c2ccc(Cl)cc2)nc1C#N`, the “activity change, negative = inhibition” value was -10.5% (inactive).
In the case of `Cc1ccc(S(=O)(=O)Nc2ccc(O)c3cccnc23)cc1`, the Potency was 28.2 µM (active).
In the case of `COc1cc(CNCc2ccncc2)cc(Br)c1OCc1ccccc1F`, the Potency was 2 µM (active).
